Source: PubChem BioAssay AID504840 (Johns Hopkins Ion Channel Center, 2011)
In all, about 1,500 compounds went through this assay and about 890 (59%) were called active.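 Rule for the calls: active = inhibition of the choline-evoked signal at any tested dose together with a fitted dose-response curve; inactive = no inhibition at any dose or no curve.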 The set was probably picked from earlier hits. The list is a sample of the results. Results with a measured potency or affinity are listed apart.

target: High affinity choline transporter 1 (Homo sapiens) (UniProt Q9GZV3); assay: CHT inhibitors, dose response, cell-based, 5-point CRC, membrane potential dye (AID 504840); conditions: HEK293-CHT, choline-induced depolarization, CHT with LV-to-AA double alanine mutation; series mostly up to 37 µM; inhibition: at the top concentration;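 note: 0% = buffer-only response and 100% = EC90 choline response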
Sequence (Q9GZV3 whole entry, looked up): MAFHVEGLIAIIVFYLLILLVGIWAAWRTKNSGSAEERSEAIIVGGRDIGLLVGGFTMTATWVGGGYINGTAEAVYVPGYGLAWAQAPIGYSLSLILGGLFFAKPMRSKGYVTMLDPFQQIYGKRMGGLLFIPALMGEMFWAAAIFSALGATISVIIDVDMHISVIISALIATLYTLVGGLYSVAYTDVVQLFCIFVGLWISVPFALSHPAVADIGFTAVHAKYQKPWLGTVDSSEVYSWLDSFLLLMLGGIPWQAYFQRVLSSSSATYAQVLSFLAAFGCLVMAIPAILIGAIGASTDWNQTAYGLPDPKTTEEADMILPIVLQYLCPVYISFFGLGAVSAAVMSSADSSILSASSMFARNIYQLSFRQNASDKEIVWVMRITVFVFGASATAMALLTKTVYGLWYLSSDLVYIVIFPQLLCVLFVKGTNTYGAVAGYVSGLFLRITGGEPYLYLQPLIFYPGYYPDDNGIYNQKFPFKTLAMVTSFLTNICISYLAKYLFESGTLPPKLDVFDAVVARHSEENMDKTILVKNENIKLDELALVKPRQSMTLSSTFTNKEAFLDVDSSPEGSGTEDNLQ

inhibition, inactive:
OCC1OC(n2cnc3c(NC4CCCCC4)ncnc32)C(O)C1O (stereo not drawn) 46.6%
CC(=O)c1ccc(Nc2nc(NCCO)nc(OC(C(F)(F)F)C(F)(F)F)n2)cc1 23.8%
CC1CCN(CCCNC(=O)CN2C(=O)CSc3ccc(S(=O)(=O)N4CCCCC4)cc32)CC1 53.7%
CCCCN(C)CCNC(=O)CN1C(=O)CSc2ccc(S(=O)(=O)N3CCCC3)cc21 52.2%
Cc1ccc(-c2csc3ncnc(-n4cnc5ccccc54)c23)cc1 85%
Cc1ccc(-c2csc3ncnc(N4CCN(C)CC4)c23)cc1C 53.4%
Cc1ccc(-c2csc3ncnc(-n4nnc5ccccc54)c23)cc1 57.5%
O=C(O)CCN1C(=O)CC(N2C(=O)/C(=C/c3ccc(Cl)cc3)SC2=S)C1=O (stereo not drawn) 49.9%
COc1ccc(-c2csc3ncnc(NCCCO)c23)cc1 52.9%
CCCNC(=O)N1CCCC(C(=O)c2cccc(Cl)c2)C1 (stereo not drawn) 6.87%
Cc1cc(O)ccc1NS(=O)(=O)c1ccc2c3c(cccc13)C(=O)N2 38.9%
CCOC(=O)Cc1csc(N/C(=N/S(=O)(=O)c2ccc(F)cc2F)c2ccccc2)n1 11%
CC1Cc2ccccc2N1C(=O)COC(=O)c1ccc(O)cc1 (stereo not drawn) 24.7%
CC[C@H](CO)Nc1nc(Nc2cccc(Cl)c2)c2ncn(C(C)C)c2n1 33.4%
COc1cc2c(cc1OC)/C(=C/C(=O)c1ccccc1F)NCC2 49.9%
CCCCCn1c(=O)c(F)cn(Cc2ccc(OC)c([N+](=O)[O-])c2)c1=O 58.7%
Cn1c(-c2ccccc2)cnc1SCc1nc2ccccc2c(=O)[nH]1 30.3%
N#Cc1ccccc1COC(=O)c1cccnc1N 41.7%
CC1=C(C(=O)NC(C)C)C2(CCC(C)CC2)OC1=O (stereo not drawn) -0.294%
COc1ccc(/C=C2/SC(=S)N(NS(=O)(=O)c3ccccc3)C2=O)cc1 41.8%
CCOc1ccc(/C=C2\SC(=S)N(NS(=O)(=O)c3ccc(C)cc3)C2=O)cc1OC 72.1%
O=C1/C(=C/c2ccc(F)cc2)SC(=S)N1NS(=O)(=O)c1ccccc1 40.3%
COc1cc(C=O)ccc1OCCOCCOc1ccccc1Cl 22.1%
Cc1ccc(C(=O)Nc2cccc(C(F)(F)F)c2)cc1NC(=O)c1csc(-c2ccncc2)n1 21.5%
CCOc1ncccc1C(=O)NCC1COc2ccccc2O1 (stereo not drawn) 15.3%
Cc1ccc(NC(=O)COC(=O)CN2C(=O)COc3ccccc32)cc1 56.4%
CC1(C)CC2CC(C)(CN2C(=O)CCCN2C(=O)c3ccccc3C2=O)C1 (stereo not drawn) 53.6%
Cc1c(CCC(=O)NCCCn2ccnc2)c(=O)oc2c(C)c3occ(C(C)(C)C)c3cc12 76.5%
CCOc1cccc(-c2nn(-c3ccccc3)cc2/C=C(/C#N)C(=O)NCCCn2ccnc2)c1 28.6%
O=C(O)c1ccc(N/N=C/c2cn(-c3ccccc3)nc2-c2cccs2)cc1 55.5%
Cc1ccc2nc(-c3ccccc3)cc(C(=O)NCCCn3ccnc3)c2c1 63%
COc1ccc(/C(O)=C2/C(=O)C(=O)N(c3ccccn3)C2c2cccc(Cl)c2)cc1 (stereo not drawn) 37.6%
O=C(NC1CC1)C1=C[C@H](c2csc3ccccc23)C[C@H](OCc2ccc(CO)cc2)O1 -0.201%
CSc1ccccc1C(=O)NCCS(=O)(=O)N1CCN(c2ccc(F)cc2)CC1 53.1%
O=C(Nc1ccccc1C(=O)NCCCn1ccnc1)c1ccc(Cl)cc1Cl 53.8%
O=C(Nc1ccc(OCc2ccccc2)cc1)Nc1ccccc1C(=O)NCCCN1CCOCC1 37.1%
C=CCn1c(SC2CCOC2=O)nc2scc(C3CC3)c2c1=O (stereo not drawn) 51%
CN(C)CCOC(=O)Cc1ccc(Cl)cc1 22.7%
COc1ccc(OCC(=O)NC(=S)Nc2ccccc2F)cc1 12.5%
CN(Cc1ccccc1)C(=O)COC(=O)COc1ccc(C#N)cc1 44.2%
Cc1sc2nc(SCCN(C)C)n(-c3ccccc3)c(=O)c2c1-c1ccc(F)cc1 57.2%
CCCCOc1cccc(C(=O)NNC(=S)NC2CCCCC2)c1 49%
Oc1ccc(Oc2ncc(Cl)cc2Cl)cc1 41.6%
O=C(C[n+]1cccc2ccccc21)c1ccc(Cl)cc1 31.1%
CSCCC(NC(=O)c1ccccc1)C(=O)Nc1ccc(C)cc1 (stereo not drawn) -7.83%
CC(C)Cc1csc(NC(=O)c2ccc(Br)cc2)c1C(=O)O 35.9%
CC(C)c1c(C(=O)N/N=C/c2cccc(OCc3ccc(F)cc3)c2)nnn1-c1nonc1N 4.16%
CCCOP(=O)(c1ccc(N(C)C)cc1)C(O)c1ccc(Br)cc1 (stereo not drawn) -9.68%
CCN1CCN(CC(=O)Nc2ccc(S(=O)(=O)N3C(C)CCCC3C)cc2)CC1 (stereo not drawn) 76.4%
O=C(NNS(=O)(=O)c1ccc([N+](=O)[O-])cc1)c1ccc2ccccc2c1O 36.4%
O=C(CCN1C(=O)/C(=C\c2cccc(Br)c2)SC1=S)NCCCN1CCOCC1 41.5%
S=c1nc(-c2ccco2)[nH][nH]1 44.5%
O=C(NC(=S)NNC(=O)[C@H]1C[C@@H]1c1ccccc1)c1cccc(F)c1 57.1%
CCN1CCN(c2cc(C)c3cc(NC(=S)N4CCC5(CC4)OCCO5)ccc3n2)CC1 61%
CCCN1CCN(C(=S)Nc2ccc3nc(N4CCN(CC)CC4)cc(C)c3c2)CC1 71.7%
Cc1csc2c(N3CCN(C(=S)Nc4ccc(C(F)(F)F)cc4)CC3)ncnc12 36.7%
O=c1c2c(C(F)(F)F)cc(C(F)(F)F)nc2[nH]n1-c1ccccc1 54.5%
CCN(CC)CCCN(C(=O)c1ccc(OC)cc1)c1nc(-c2ccc(OC)cc2)cs1 41.3%
CCCCCc1cc(=O)oc2c(C(CCN(CC)CC)c3cc(OC)c(OC)c(OC)c3)c(OC)cc(OC)c12 (stereo not drawn) 36.1%
COc1cccc(C(=O)NN/C(C)=C/C(=O)C(F)(F)C(F)(F)C(F)(F)F)c1 43.2%
CSC(SC)=C(C#N)C(=O)c1ccccc1 94.9%
O=C1ON=C(c2ccccc2)/C1=C/c1ccco1 58.5%
C/C(Cl)=C\Cn1c(O)c(N=O)c2ccccc21 51.9%
CCc1ccc(S(=O)(=O)c2n[nH]n3c2nc(=O)c2ccccc23)cc1 40%
CC(NS(=O)(=O)OCC(Cl)(Cl)Cl)c1ccc(Br)cc1 (stereo not drawn) 41.1%
O=C1CCN(CCc2ccccc2)CCN1CCSc1ccccc1 41.9%
O=S(=O)(c1ccc(F)c(F)c1)N1CCN(CCc2ccccc2)CC1 48.3%
COc1ccc(S(=O)(=O)N2CCN(CCc3ccccc3)CC2)c(OC)c1 50.7%
